PubChem BioAssay AID743279 (National Center for Advancing Translational Sciences (NCATS), 2014)
Screen size: about 360,000 compounds; about 17,000 (4.7%) were called active. Another 5% or so got no clear call; they are omitted. Many of the other results were omitted from the sample, so actives are more common in it than they were. Values without a mark were called inactive. Rule as the data show it: active = activity change below about -50%; inconclusive = mostly about -30% to -49%; inactive = weaker than that.

assay: qHTS for Inhibitors of Inflammasome Signaling: IL-1-beta AlphaLISA Primary Screen; conditions: THP-1 LPS/ATP IL-1B secretion, 16 h; at 57.5 µM, hits give low values
Procedure, shortened: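 THP-1 cells pretreated 1 hr with compounds (up to 57.5 uM final), then stimulated with LPS (250 ng/mL final) plus ATP (1.25 mM final); secreted IL-1B measured by AlphaLISA after 16 hr, decreased signal indicating inhibition.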
% is scaled to controls: 0 for no effect and ±100 for the full control effect.

Row | SMILES | activity change
1 | Cc1ccccc1C1=N/C(=C/c2cccnc2)C(=O)O1 | 38.6%
2 | CN(CC(=O)Nc1ccccc1[N+](=O)[O-])Cc1ccc(Br)cc1 | -6.83%
3 | O=C(Nc1c(Br)cc2c(c1Br)Cc1ccccc1-2)C(F)(F)F | 17.9%
4 | CCN1CCN(c2ccc([N+](=O)[O-])cc2C(=O)c2ccc(Cl)cc2)CC1 | -7.81%
5 | CN(C)CCNC(=O)c1ccc(Cl)c2cc3ccccc3nc12 | -112% (active)
6 | Cc1ccc2nc(SCC(=O)NC3CCCC3)[nH]c2c1 | -11.8%
7 | CC(C)OC(=O)CC(=O)CC(O)c1cccc([N+](=O)[O-])c1 (centres undefined) | 19.7%
8 | O=C(Nn1c(SCc2ccc([N+](=O)[O-])cc2)nc2ccccc2c1=O)c1ccc(F)cc1 | -1.43%
9 | Cc1ccc2c(c1)C1CN(C)CCC1N2C(=O)c1ccccc1NS(=O)(=O)c1ccc(F)cc1C (centres undefined) | 5.7%
10 | COC(=O)c1sc2[nH]c(=S)n(N)c(=O)c2c1C | 6.13%
11 | Cc1ccc(-c2ccc(CN3C(C(C)C)C(=O)N(Cc4cn(CCC5OCCCO5)nn4)CCS3(=O)=O)cc2)cc1 (centres undefined) | 13%
12 | Oc1cccc(CCc2ccccn2)c1 | -8.08%
13 | COc1cc(Cl)ccc1OCc1cc(C(=O)N2CC[C@@H]3CCCC[C@H]3C2)no1 | -82.6% (active)
14 | COc1cccc(N(C(=O)c2snc(C(N)=O)c2N)C(C(=O)NCC2CCCO2)c2c[nH]c3ccccc23)c1 (centres undefined) | -66.5% (active)
15 | CCOc1ccc(OCC)c(-c2c(=O)n(OCc3ccc(Cl)cc3)c3ccccc3[n+]2[O-])c1 | -67% (active)
16 | CC(=O)Nc1cccc(-c2cc(NC=O)c3ncc(-c4ccc(F)c(Cl)c4)n3c2)c1 | 18.8%
17 | Cc1ccc(C(=O)N/C(=C/c2ccc(-c3cccc([N+](=O)[O-])c3)o2)C(=O)NCCCN(C)C)cc1 | -105% (active)
18 | CN(C)CCNc1ccc(-c2n[nH]c(=O)c3ccccc23)cc1[N+](=O)[O-] | -56.7% (active)
19 | CCOC(=O)c1ccn(S(=O)(=O)c2ccc(C)cc2)c1-c1ccccc1 | 40.2%
20 | CCCNC(=O)C[C@@H]1CC[C@@H]2[C@H](COC[C@H](O)CN2C(=O)c2cc(Cl)cc(Cl)c2)O1 | 35%
21 | CS(=O)(=O)N1CCN(c2ccc(C(=O)NC3C4CC5CC(C4)CC3C5)cc2[N+](=O)[O-])CC1 (centres undefined) | 5.99%
22 | O=C(Nc1nnc(CCOCCOCCc2nnc(NC(=O)c3ccco3)s2)s1)c1ccco1 | -5.99%
23 | COC1C(CO)OC(n2cnc3c(=S)nc(N)[nH]c32)C1O (centres undefined) | 2.88%

Row | SMILES | activity change
24 | CSc1ncc(Cl)c(C(=O)Nc2cc(C)ccc2C)n1 | 25.6%
25 | CCOC(=O)c1oc2c(CN3CCN(C)CC3)c(O)ccc2c(=O)c1-c1ccc(Br)cc1 | 2.61%
26 | COc1ccc(C(=O)CN2C(=O)NC3(CCc4ccccc43)C2=O)c(OC)c1 (centres undefined) | -22.2%
27 | COC(=O)[C@]12CCCCC=C1N(Cc1cccc3ccccc13)C(=O)[C@H](CC(=O)N1CCOCC1)C2 | -7.21%
28 | CCOc1ccc(S(=O)(=O)N2CCN(C(=O)c3oc4ccccc4c3C)CC2)cc1 | -12.6%
29 | COc1ccc(-c2c(C#N)cnc(C)c2C)c(O)c1OC | -20.7%
30 | Cc1nn(C)c(C)c1NS(=O)(=O)c1ccc(OC(F)(F)F)cc1 | 63%
31 | Cc1nc(C(F)(F)F)ccc1C(=O)N1CCC1(C)C(=O)NS(=O)(=O)c1ccccc1Cl (centres undefined) | 27.9%
32 | Cn1c(NC(=O)c2ccccc2)nc2ccccc21 | 35.1%
33 | Cc1nnc(N/N=C/c2ccccn2)[nH]c1=O | 266%
34 | CCN1C(=O)[C@@H]2[C@@H](c3ccc(-c4ccc(OC)cc4)c(OC)c3)N3CCC[C@@]3(C(=O)OC)[C@@H]2C1=O | -7.49%
35 | C=CCN1C=C(C(=O)c2ccccc2)C(=O)CC1 | 14%
36 | O=c1c2c(-c3ccccc3)ccnc2[nH]n1-c1ccccc1 | -16.4%
37 | CCOC(=O)C1(CCOc2ccccc2)CCN(C(=O)c2cncs2)CC1 | -28.5%
38 | CCOC(=O)C1(CCOc2ccccc2)CCN(Cc2ccc(C#CCCO)cc2)CC1 | -57.7% (active)
39 | CCOC(=O)Nc1ccc2c(c1)N(C(=O)CCCl)c1ccccc1[S@]2=O | -96.5% (active)
40 | Clc1ccc(-c2cc(C3CCNCC3)[nH]n2)c(Cl)c1 | -79.9% (active)
41 | O=C(OCc1cn([C@@H]2C[C@H](c3ccc(Cl)cc3)N(Cc3cccs3)C[C@H]2O)nn1)c1ccccc1 | 10.7%
42 | CC(C)c1cccc(-c2csc(C(O)c3ccccc3)n2)c1 (centres undefined) | 43.6%
43 | CCCOC(=O)c1ccc(N2C(=O)c3ccccc3C2=O)cc1 | 17.6%
44 | Cn1c(=O)c2c(ncn2CCc2ccccc2)n(C)c1=O | 26.6%
45 | CC1(c2cccc(Br)c2)NC(=O)N(CC(=O)NCCC2=CCCCC2)C1=O (centres undefined) | 1.79%
46 | Clc1ccc2nc(-c3ccccc3)nc(C(Cl)Cl)c2c1 | 42.9%

Row | SMILES | activity change
47 | COc1ccc(NS(=O)(=O)c2ccc(NC(=S)NC(=O)/C=C/c3ccc(C)cc3)cc2)nn1 | -26.8%
48 | COc1ccccc1NC(=O)/C=C/C(N)=O | -100% (active)
49 | O=C(CSc1nnnn1-c1ccccc1)NCc1ccco1 | 2.34%
50 | Cc1cccc(C)c1NC(=O)C(Cl)C(=O)c1ccccc1 (centres undefined) | -95.8% (active)
51 | COc1ccc(/C=N/Nc2cc(N3CCOCC3)nc(C)n2)c(OC)c1 | -8.96%
52 | Cc1ccc(-c2nc3c(Cl)cc(C(F)(F)F)cn3c2Cc2cccc(Cl)c2)cc1 | 41.1%
53 | O=C1C(=O)N(c2ccccc2)C(c2ccccc2)C1c1ccccc1 (centres undefined) | 5.18%
54 | CCCc1nc(SCC(=O)Nc2ccc(S(=O)(=O)N(C)C)cc2)c2ccccc2n1 | -11.4%
55 | O=C(COC(=O)c1cnc(Cl)c(Cl)c1)NCc1ccco1 | 10%
56 | O=C(CC1SC(=Nc2ccccc2)N(Cc2ccccn2)C1=O)Nc1cccc(Cl)c1 (centres undefined) | -60.7% (active)
57 | CC(C)CN1CCC1(C)C(=O)Nc1ccc(OC(F)F)cc1 (centres undefined) | 14.2%
58 | Cc1ccc(C(=O)N/C(=C\c2cn(S(=O)(=O)N(C)C)c3ccccc23)C(=O)N2CCCC2)cc1 | -17.6%
59 | CCC(C)NC(=O)c1ccc(N2CCC3(CC2)OCCO3)c([N+](=O)[O-])c1 (centres undefined) | 0.859%
60 | CCN(C(=O)CSc1ncnc2c1cnn2-c1ccccc1)C1CCS(=O)(=O)C1 (centres undefined) | -60.6% (active)
61 | O=C(Nc1ccc(Br)cn1)c1ccc([N+](=O)[O-])cc1Cl | -6.95%
62 | CCOC(=O)CNc1nc(Cl)nc(Nc2ccc(OC)cc2OC)n1 | -6.02%
63 | CCOc1ccc(NC(=O)COc2ccc(S(=O)(=O)N3CCCC3)cc2)cc1 | 5.76%
64 | O=C(CC(CC(=O)c1ccccc1)c1ccco1)c1ccccc1 | 13.9%
65 | CSCCC(NC(=O)COc1ccccc1)C(=O)OCCOc1ccc(F)cc1 (centres undefined) | 5.31%
66 | S=C(Nc1ccc(Br)cc1Cl)NC1CCN(Cc2ccccc2)CC1 | -75.9% (active)
67 | O=C(Nc1ccc(Br)cn1)c1ccc([N+](=O)[O-])o1 | -155% (active)
68 | Cc1nccn1-c1ccc(NC(=O)[C@H]2O[C@@H](n3ccc(=O)[nH]c3=O)[C@H](O)[C@@H]2O)cc1 | 20.2%
69 | CC1CCN(C(=S)c2ccc(-c3ccc(Cl)cc3Cl)o2)CC1 | -11.9%

Row | SMILES | activity change
70 | Cc1ccc(N2NC(=O)/C(=C/C=C/c3ccco3)C2=O)cc1C | -62.6% (active)
71 | Cc1cc(C(=O)OCC(=O)N2c3ccccc3NC(=O)C2(C)C)c(C)n1-c1ccccc1 | -78.6% (active)
72 | O=C(Nc1cccc2ccccc12)c1[nH]c(-c2ccccc2)c2c1C(=O)N(C1CC1)C2=O | -16.9%
73 | Cc1cc(C)n(-c2ccc(C(=O)O)cc2[N+](=O)[O-])n1 | 40.6%
74 | Cc1cc(Br)cn2c(Cc3ccccc3C(F)(F)F)c(-c3ccc(Cl)cc3)nc12 | 25.9%
75 | CC(=O)O[C@]1(C(C)=O)CC[C@H]2[C@@H]3C=C(C)C4=CC(=O)CC[C@]4(C)[C@H]3CC[C@@]21C | -10.2%
76 | O=C(Nc1ccccc1C(=O)Nc1ccncc1)c1ccc([N+](=O)[O-])cc1 | -6.48%
77 | CCN(CCn1cccn1)Cc1nc(-c2ccc(C(=O)OC)cc2)no1 | 81.6%
78 | CCCc1c(C)nc2scc(-c3ccc(Cl)cc3)n2c1=O | 26.4%
79 | CCC(C)c1ccccc1N1CC(C(=O)N2CCN(S(=O)(=O)c3ccc(F)cc3)CC2)CC1=O (centres undefined) | -6.2%
80 | CCCC/C=C/c1cccc2nncn12 | 0%
81 | Cc1cc2oc(C(=O)Nc3c(C)n(C)n(-c4ccccc4)c3=O)c(C)c2cc1Cl | 0%
82 | O=C1C2C3C=CC(C3)C2C(=O)N1c1ccc(-c2nc3ccccc3c(=O)o2)cc1 (centres undefined) | -10.4%
83 | CCCCCCN1CCN(C2CN(Cc3cn(Cc4ccc(F)cc4)nn3)S(=O)(=O)C2)CC1 (centres undefined) | 18.3%
84 | CC(=O)Nc1ccccc1C(=O)C(=O)Nc1ccc(F)cc1 | 6.97%
85 | CN1OC[C@@H]2CN(S(=O)(=O)c3cccc4ccccc34)[C@H](c3ccc(N4CCCCC4)cc3)C[C@@H]21 | -6.93%
86 | Cn1c(=O)n(C)c2cc(/C=N/NC(=O)c3cccc(Br)c3)ccc21 | -10.6%
87 | CCN1CCN(CCNC(=O)c2ccc3c(c2)NC(=O)/C(=C\c2cccc(Cl)c2)S3)CC1 | 12.3%
88 | Cc1ccc(NC(=O)CN2CCc3ccccc3C2)cc1 | 7.54%
89 | Cc1ccc(OCC(=O)NC(C)c2ccccc2)cc1C (centres undefined) | 9.86%
